Only some compounds are listed: those with a hit (about 7.1% of all), similar ones and a draw of the others.
PINK1 expr mod = A Quantitative High throughput Screen to Identify Chemical Modulators of PINK1 Expression | PINK1 immunofluorescence, high-content cytometry, 24 h | Potency, µM (top dose mostly 76.6 µM), for the others: at the highest dose activation (PINK1 increase), usual class: activators | hit rate 0.2% among 410,000; active means well fitted activation curve with a large enough effect; inconclusive means small, poorly fitted or top-dose-only effect; cell line not stated here; further: potency means the concentration at half of the fitted maximal effect; % of control where 0% means no effect; nearly all actives have a fitted effect of over 65% in size
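Compound titrations (5 concentrations, 24 h) on a stable cell line; DMSO and CCCP controls. Endpoint: fixed-cell PINK1 immunofluorescence with mitochondrial, cell and nuclear markers, scanned by microplate cytometer.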
ATXN2 expr inh = Primary qHTS for Inhibitors of ATXN expression | Potency, µM (series often up to 57 µM), without a hit: top-dose activity change, negative = inhibition, hits mostly inhibitors | AID 1745845, 2022 | hit rate 0.72% among 360,000 | HEK-293 ATXN2-luciferase reporter, luminescence, 24 h; further: potency means the concentration at half of the fitted maximal effect; on the % scale 0 is the no-effect control and ±100 the full control effect; nearly all actives have a fitted effect of over 55% in size
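ATXN2-luciferase reporter cells (luciferase flanked by upstream and downstream ATXN2 gene portions) were treated 24 h at 37 °C with compounds at up to 57 uM. SteadyGlo luminescence gave expression; GF-AFC fluorescence gave viability.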
SW480 rereplic = A quantitative high throughput screen for small molecules that induce DNA re-replication in SW480 colon adenocarcinoma cells | hit rate 1.8% among 340,000 | Potency, µM (titrated, usually from 46.1 µM), for inactives: at the top dose re-replication activation, usual class: activators | AID 624297, 2012 | SW480 DNA re-replication, Hoechst DNA content imaging, 48 h; further: potency means the concentration at half of the fitted maximal effect; % of control where 0% means no effect; nearly all actives have a fitted effect of over 55% in size
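Treated cells incubate 48 hr (37 C, 5% CO2), are stained 40 min with Hoechst, and nuclear fluorescence is enumerated; a rise in nuclei with high DNA signal marks re-replication.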
IL1B secr inh = qHTS for Inhibitors of Inflammasome Signaling: IL-1-beta AlphaLISA Primary Screen | THP-1 LPS/ATP IL-1B secretion, AlphaLISA, 16 h; hits give low values | activity change, % at 57.5 µM | hit rate 4.7% among 360,000 | AID 743279, 2014; in the data active means activity change below about -50%; inconclusive means mostly about -30% to -49%; further: on the % scale 0 is the no-effect control and ±100 the full control effect
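Secreted IL-1B measured by AlphaLISA bead assay after 16 h compound exposure of THP-1 cells; compounds (final up to 57.5 uM) added 1 h before LPS (250 ng/mL) and ATP (1.25 mM) stimulation; lower signal means less secretion.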
ATXN viability = Viability Counterscreen for Primary qHTS for Inhibitors of ATXN expression | hit rate 0.49% among 400,000 | Potency, µM (titrated, usually from 56.7 µM), hits mostly cytotoxic | S2 cells (HEK-293 line with an ATXN2-luciferase reporter) viability, CellTiter-Fluor protease fluorescence, 24 h; further: potency means the concentration at half of the fitted maximal effect; nearly all actives have a fitted effect of over 40% in size
MCF10A rerep = A quantitative high throughput screen for small molecules that induce DNA re-replication in MCF 10a normal breast cells | MCF 10A DNA re-replication, Hoechst nuclear intensity, 48 h | Potency, µM (series often up to 46.1 µM), for the others: top-dose activity, positive = re-replication, actives largely listed as activators | hit rate 2.9% among 350,000; further: potency means the concentration at half of the fitted maximal effect; % of control where 0% means no effect; nearly all actives have a fitted effect of over 50% in size
The depositor's hits bear a star; i = inactive; ? = inconclusive; nt = no result given; [ ] = remark or other dose. Unless noted, the call rests on the fitted dose curve; in most records, active means well fitted curve in the direction sought with a large enough effect; inconclusive means small, poorly fitted or top-dose-only effect, or another doubt; inactive means no such curve, though single readings can be large; an effect the other way counts as inactive or inconclusive.

SMILES	PINK1 expr mod	ATXN2 expr inh	SW480 rereplic	IL1B secr inh	ATXN viability	MCF10A rerep
O=C(CCCCCNc1nc(=S)[nH]c2ccccc12)NCCc1c[nH]c2ccccc12	-0.4%	-9.8%	-0.5%	-78.0*	?	?
C=C1C2=C(C(=O)N1OC)[C@@H](O)[C@@](C)(O)[C@@H](CCCCC)O2	2.4%	-8.7%	nt	-83.4*	?	nt
CCC1(C2CCN(Cc3c(C)[nH]c4ccccc34)CC2)NC(=O)N(Cc2ccc3c(c2)OCO3)C1=O (centres undefined)	0.4%	nt	nt	nt	i	nt
O=C(NCCO)c1cccc(Nc2nc(-c3ccccc3)c3cc(Cl)ccc3n2)c1	3.5%[38.3 µM]	-14.9%	16.4µM*	?	i	?
Cn1c(/C=C/c2ccc([N+](=O)[O-])o2)nc2ccccc2c1=O	7.4%	7.94µM*	1.84µM*	-97.5*	6.31µM*	5.17µM*
CCc1ccc2[nH]c(=O)c(CN(Cc3ccccc3)Cc3nnnn3Cc3ccccc3)cc2c1	5.2%	nt	nt	nt	nt	nt
CNc1nc(-c2c[nH]c3ccccc23)cs1	1.8%	6.8%	4.4%	?	i	23.1%
CCCN(CCC)C(=O)Cn1c(=O)n(CCCCCC(=O)NCc2ccccc2Cl)c(=O)c2sccc21	0.4%	nt	nt	nt	nt	nt
O=[N+]([O-])c1ccc(C=CC=Cc2ccccc2)cc1	31.6µM*	nt	nt	-26.3	i	nt
C/C(=N\NC(=O)c1cc(-c2ccncc2)nc2ccccc12)c1ccc(N2CCOCC2)cc1	9.0%	nt	-22.1%	12.3	i	5.8µM*
CC(C)N(C(C)C)S(=O)(=O)c1ccc(N2CCc3ccccc3C2)nc1	6.5%	-6.4%	23.6%	-105.6*	?	?
COc1ccccc1/C=C/C(C)=O	1.3%	15.2%	0.1%	-14.3	i	-14.0%
CC(=O)C1=C(C)NC(SCC(=O)c2ccc(Cl)cc2Cl)=C(C#N)C1c1ccco1 (centres undefined)	-6.9%[38.3 µM]	-5.4%	0.4%	-53.6*	i	-7.0%
O=C(NCCc1ccc(F)cc1)C1CCCCC1	3.0%	17.4%	?	0.0	i	17.0%
CNC(=O)c1ccccc1Sc1ccc2c(C=Cc3ccccn3)n[nH]c2c1	nt	9.1%	nt	nt	nt	nt
CSc1ccc(NC(=O)Nc2cccn(Cc3ccccc3F)c2=O)cc1	0.5%	nt	?	-68.1*	?	18.3%
COCc1ccc(CN2CCOc3c(cc(-c4ccc(SC)cc4)cc3OC)C2)o1	-0.4%	nt	nt	nt	i	nt
Cc1ccc(N2C(=O)CSC23C(=O)Nc2ccccc23)cc1F (centres undefined)	-0.5%	7.1%	nt	nt	i	nt
CCCc1cc2c(=O)c(-c3cscn3)c(C(=O)OCC)oc2cc1O	-0.4%	23.2%	-17.0%	19.4	i	-1.2%
CC(C)CN(C[C@@H](O)[C@H](Cc1ccccc1)NC(=O)O[C@H]1CCOC1)S(=O)(=O)c1ccc(N)cc1	nt	nt	7.1%	nt	nt	-7.3%
CCOc1ncccc1C(=O)NCc1ccc(OC)cc1	15.8%[38.3 µM]	-17.4%	8.2µM*	7.7	i	?
COc1ccc(C2=CCN3CCCCC3C2)c(-c2ccc(OC)c(OC)c2)c1 (centres undefined)	3.0%	25.2%	1.9%	-22.5	?	8.2µM*
COc1ccccc1N1CCN(C(=O)C2c3ccccc3Oc3ccccc32)CC1	-1.5%	-10.2%	5.8µM*	23.7	?	1.84µM*
N=c1c(S(=O)(=O)c2ccccc2)cc2c(=O)n3ccccc3nc2n1Cc1cccnc1	0.5%	-1.0%	-17.5%	0.8	i	?
CC(C)c1ccc(NC(=O)N2CCc3ccccc3C2)cc1	1.8%	80.1%	-7.2%	-59.1*	i	4.5%
SMILES	PINK1 expr mod	ATXN2 expr inh	SW480 rereplic	IL1B secr inh	ATXN viability	MCF10A rerep
O=C(CSc1nc(-c2ccccc2)[nH]c1-c1ccccc1)Nc1ccc2c(c1)OCO2	23.8%	20µM*	nt	nt	?	nt
COc1cc(C(=O)Oc2cccc(/C=N/NC(=O)c3cc(C)[nH]n3)c2)cc(OC)c1OC	6.6%	8.3%	1.0%	-20.5	i	3.1%
COc1ccc2oc(=O)cc(CN3CCN(C(=O)c4ccccc4F)CC3)c2c1	0.1%	nt	nt	nt	nt	nt
CC(=O)NO	0.8%	0.3%	3.3%	14.6	i	-17.1%
Cc1ccccc1C(=O)NC(NC(=S)Nc1ccc(S(N)(=O)=O)cc1)C(Cl)(Cl)Cl (centres undefined)	0.7%	-0.7%	-9.0%	-27.0	i	-0.3%
Clc1ss/c(=N\c2ccccn2)c1Cl	10.7%	-8.6%	-5.4%	-90.9*	i	2.6%
CCOc1ccc(Br)cc1S(=O)(=O)NC1CC(C)(C)NC(C)(C)C1	0.4%	3.5%	0.517µM*	-11.5	?	12.8%
Cc1nn(Cc2ccccc2)c(C)c1C(=O)NCCN1C(=O)S/C(=C\c2ccccc2)C1=O	?	-9.4%	?	-1.6	?	25.9µM*
NC(=O)C(=O)N/N=C/c1c2ccccc2cc2ccccc12	?	-9.4%	?	108.1	i	23.1µM*
COc1ccc(CC(=O)Nc2cc(-c3nc4cccnc4s3)ccc2C)cc1	0.0%	31.1%	nt	nt	i	nt
CC1=C(C(=O)OC2CCCCC2)C(c2ccc(F)cc2)NC(=O)N1 (centres undefined)	1.1%	-15.5%	-4.1%	-53.4*	i	10.2%
COc1ccccc1N1CCN(c2nc(CNC(=O)c3cc(C)oc3C)nc3ccccc23)CC1	2.5%	nt	nt	nt	?	nt
COc1ccc(N(C)S(=O)(=O)c2cccc(C(=O)NC3CCCCCC3)c2)cc1	-2.2%	-24.4%	25.7%	-54.5*	i	?
COc1ccc2c(c1)[C@H]1[C@H](CO2)[C@H](c2ccccc2)[C@]2(C)C(=O)Nc3ccc(F)cc3C(=O)N12	1.3%	-2.7%	?	-57.1*	i	?
O=C(C=Cc1cccnc1)NCCCCC1CCN(C(=O)c2ccccc2)CC1	nt	3.8%	nt	nt	nt	nt
Cc1ccc2occ(CN3CCOc4ccc(C(C)(O)COc5ccccc5)cc4C3)c(=O)c2c1 (centres undefined)	-0.3%	nt	nt	nt	?	nt
COc1ccc(-c2noc(CNC(=O)COc3cccc(C)c3C)n2)cc1	-0.1%	nt	nt	nt	nt	nt
Cc1cc(-c2ccccc2)nc(N/N=C/c2ccc(O)cc2O)n1	-1.7%	?	?	-89.5*	?	7.8%
CS(=O)(=O)c1ncc(Cl)c(C(=O)Nc2ccc(N3CCOCC3)cc2)n1	nt	?	10.3µM*	-102.2*	nt	-4.2%

Bioassay records (PubChem BioAssay)
